High-throughput results (PubChem BioAssay)
KCNQ2 block: blocks the rat KCNQ2 potassium channel; actives 1.1% (n = 310,000); CHO-K1 KCNQ2, FluxOR thallium flux, 20 min; active compounds read low; AID 2156; B-score at 10 µM;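 active means fluorescence ratio B-score at most minus 3 library SDs, with starting brightness B-score within 2 library SDs, cut at about -5.5 in these data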
Target sequence (O88943 whole entry, looked up): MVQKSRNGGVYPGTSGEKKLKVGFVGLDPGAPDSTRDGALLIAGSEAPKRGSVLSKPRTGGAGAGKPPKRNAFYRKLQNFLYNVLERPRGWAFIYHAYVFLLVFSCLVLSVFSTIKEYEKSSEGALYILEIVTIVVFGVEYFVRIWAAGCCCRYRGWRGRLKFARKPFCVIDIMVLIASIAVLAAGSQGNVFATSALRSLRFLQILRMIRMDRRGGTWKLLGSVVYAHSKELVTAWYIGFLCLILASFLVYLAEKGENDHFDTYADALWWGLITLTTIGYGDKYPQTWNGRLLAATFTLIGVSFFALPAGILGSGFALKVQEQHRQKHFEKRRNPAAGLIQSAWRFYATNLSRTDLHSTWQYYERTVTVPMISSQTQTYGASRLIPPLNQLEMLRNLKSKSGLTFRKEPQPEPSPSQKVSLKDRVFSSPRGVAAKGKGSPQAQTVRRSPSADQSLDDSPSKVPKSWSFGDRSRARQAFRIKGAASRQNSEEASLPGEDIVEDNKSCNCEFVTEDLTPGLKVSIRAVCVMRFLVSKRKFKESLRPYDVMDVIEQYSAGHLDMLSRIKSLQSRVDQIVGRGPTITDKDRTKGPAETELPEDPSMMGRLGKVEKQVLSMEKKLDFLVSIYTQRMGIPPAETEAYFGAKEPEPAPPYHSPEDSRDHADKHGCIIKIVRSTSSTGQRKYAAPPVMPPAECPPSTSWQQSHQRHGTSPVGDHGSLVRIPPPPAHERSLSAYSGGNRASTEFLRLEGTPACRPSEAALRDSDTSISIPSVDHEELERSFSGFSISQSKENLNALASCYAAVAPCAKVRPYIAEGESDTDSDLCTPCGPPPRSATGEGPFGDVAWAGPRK
KCNQ2 enhance: potentiators of rat KCNQ2 potassium channel; CHO-K1 KCNQ2, FluxOR thallium flux fluorescence; active compounds read high; actives 0.54% (n = 310,000); B-score at 10 µM;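 active means fluorescence ratio B-score at least 3 SD of library B-scores, with initial fluorescence B-score within 3 of them, cut at about 5.3 in these data; same plate scores as AID 2156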;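 further: B-score of peak minus minimum over baseline fluorescence ratio after K+ and Tl+ stimulus; positive B-score means potentiation of KCNQ2 with more thallium influx and brighter signal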
The depositor's hits bear a star; i = inactive; / = no result given. Compounds with a hit are over-represented: about 1.6% of the library has one in this group of screens.

SMILES	KCNQ2 block	KCNQ2 enhance
CCn1c(CNc2ccc(C)cc2)nnc1SCC(=O)NCc1ccccc1	i	/
COc1cc(N2N=C(c3ccccc3)CC2c2ccccc2)c(C=O)cc1C=O (stereo not drawn)	i	/
CCCCS(=O)(=O)/C=C\C=C/S(=O)(=O)CCCC	i	6.71*
CCCOC(=O)C[N+](C)(C)CCOC1CC2CCC1(C)C2(C)C (stereo not drawn)	i	/
CCOc1ccccc1NC(=O)c1nc(S(=O)(=O)Cc2ccccc2)ncc1Cl	i	1.88
COC(=O)C1=C(C)N(c2cccc(C)c2)C(=O)/C1=C\c1cccs1	-6.71*	-6.71
O=C(CN1C(=O)COc2ccccc21)N(Cc1ccccc1)Cc1ccccn1	-6.06*	-6.06
COc1cccc(-c2cc3nc4c(c(NCC(C)(C)CN(C)C)n3n2)CCCC4)c1	-7.7*	-7.7
Cc1ccc(-c2c(C#N)c(N)nc3c2CCCCC3)o1	i	0.57
C=C(C)CSC1=C(C#N)C(c2ccccc2)CC(=O)N1 (stereo not drawn)	i	/
O=C1CC(NS(=O)(=O)c2ccccc2)CN1c1ccc2c(c1)OCCO2 (stereo not drawn)	i	1.11
Cc1ccc(S(=O)(=O)Nc2cc(Cl)c(O)cc2C)cc1	i	/
O=S(=O)(Nc1nc2ccccc2nc1Nc1ccc2c(c1)OCO2)c1ccc(F)cc1	i	1.08
Cc1cc(C)c(S(=O)(=O)N2CCCCC2CCNC(=O)C(=O)NCc2cccnc2)c(C)c1 (stereo not drawn)	i	/
Cc1csc2nc(CNC(=O)c3cccc(C(F)(F)F)c3)cn12	-6.17*	-6.17
COC(=O)c1ccc(C(=O)OC)c(NC(=O)COC(=O)CCOc2ccc(C)cc2)c1	i	0.56
NC(=S)N/N=C/c1c[nH]c2ccc(OCc3ccccc3)cc12	i	/
CCOc1ccc(/C=C2\C(=O)c3ccccc3OC2c2ccccc2)cc1 (stereo not drawn)	-6.2*	-6.2
COC(=O)C1=C(N)Oc2cc(C)[nH]c(=O)c2C1c1ccccc1OC (stereo not drawn)	i	/
O=C(NC(NCc1cccnc1)C(Cl)(Cl)Cl)c1cccc2ccccc12 (stereo not drawn)	-6.28*	-6.28
O=C(CN(CC1CCCO1)C(=O)CNS(=O)(=O)c1ccccc1)NCCc1ccccc1 (stereo not drawn)	i	/
CCNC(=O)COc1ccc(/C=N/NC(=O)c2cccnc2)cc1OC	i	0.09
COc1ccccc1NC(=O)C1CCCN1C(=O)Nc1ccc(F)cc1 (stereo not drawn)	i	/
O=C(c1cc(-c2cccnc2)nc2ccc(Cl)cc12)N1CCN(S(=O)(=O)c2cccs2)CC1	i	/
COc1ccccc1NC(=O)NC1(C(=O)NCC2CCCO2)CCCCC1 (stereo not drawn)	i	0.07
SMILES	KCNQ2 block	KCNQ2 enhance
CCCCn1c(N)c(C(=S)NC(=O)CC(C)(C)C)c(=O)n(C)c1=O	i	6.91*
O=C(NOC(=O)c1c(F)cccc1Cl)c1ccc(Cl)c(Cl)c1	i	/
CC1CCN(S(=O)(=O)c2cc(C(=O)Nc3ccccn3)ccc2Br)CC1	i	0.67
COc1ccc(CCC(=O)NCCOc2ccccc2Cl)cc1	i	/
CCOC(=O)/C(C(=O)Nc1ccccc1Cl)=C1/NC(C)(C)Cc2ccccc21	-8.13*	-8.13
Cc1[nH]c(C)c(S(=O)(=O)NCc2ccc(OC(C)C)cc2)c1C(=O)N1CCCC1	-5.65*	-5.65
N/C(=N\OC(=O)COc1ccc(Br)cc1)c1ccncc1	i	0.68
NS(=O)(=O)c1ccc(CCNC(=O)c2ccc(NC3=NC4CS(=O)(=O)CC4S3)cc2)cc1 (stereo not drawn)	i	/
Nc1ccccc1SC1CC(=O)N(c2ccccc2Cl)C1=O (stereo not drawn)	i	0.51
CSC1=NCCN1C(=O)C12CC3CC(CC(C3)C1)C2	i	/
CCOC(=O)C1CCCN(c2c(C(=O)c3ccccc3)cnc3ccccc23)C1 (stereo not drawn)	i	/
O=C(Nc1ccnc(-c2cccnc2)n1)c1cccs1	i	0.57
Cc1ccc(SC[C@H](c2ccccc2)N2CCN(CCc3ccccc3)CCC2=O)cc1	-6.09*	-6.09
CCN(CC)CCn1c(=S)[nH]c2cc(C(=O)N3CC=C(c4ccccc4)CC3)ccc2c1=O	i	0.8
COc1ccc(CNC(=O)CCCn2nc(C)c3c(C)n(-c4ccc(C)cc4)nc3c2=O)cc1	i	/
O=c1cc(N2CCCCC2)c(-c2ccccc2)nn1Cc1ccc(Cl)cc1Cl	-7.68*	-7.68
COc1ccc2cc(C(=O)NCCCN3CCCC3=O)[nH]c2c1	i	0.94
CC(C)[C@@H](N)C(=O)N/N=C/c1ccc2ncccc2c1	i	0.07
CCSc1nc2sc3c(c2c(=O)[nH]1)CC(C)(CC)OC3 (stereo not drawn)	i	/
O=C1c2ccsc2SCCN1Cc1c(Cl)cccc1Cl	-6.65*	-6.65
O=C1CCC(C(=O)N2CCCCCC2)CN1Cc1cccc(C(F)(F)F)c1 (stereo not drawn)	i	/
